The results in this text go back to PubChem BioAssay (Tox21).

Assay [1] is described as follows: qHTS assay for small molecules that induce genotoxicity in human embryonic kidney cells expressing luciferase-tagged ATAD5 (AID 651632). Note: nearly all actives have a fitted effect of over 15% in size. Note: potency is the fitted concentration of half-maximal effect. The procedure, abridged:
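DMSO vehicle served as the control. HEK293T reporter cells, 16 hr at 37C, then 30 min Amplite at room temperature; ATAD5 induction is measured as luciferase activity.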

A short description of assay [2]: qHTS assay for small molecule agonists of the p53 signaling pathway - cell viability (AID 651633; calls by dose curve; note: nearly all actives have a fitted effect of over 30% in size; note: potency is the fitted concentration of half-maximal effect). The procedure, abridged: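 Viability counter-read: CellTiter-Glo luminescence (30 min, room temperature) in the same p53RE-bla plates. These plates had been exposed to compounds for 16 h at 37 C.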
Assay [3] in a line: qHTS assay for small molecules that induce genotoxicity in human embryonic kidney cells expressing luciferase-tagged ATAD5 - cell viability (AID 651634; calls by dose curve; note: nearly all actives have a fitted effect of over 25% in size; note: potency is the fitted concentration of half-maximal effect). Put shortly: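 Here HEK293T cells with the ATAD5 luciferase reporter are incubated with test compounds for 15.5 hr, and cytotoxicity is then gauged by measuring protease activity in live cells using fluorescence.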
Assay [4] in a line: qHTS assay for small molecule disruptors of the mitochondrial membrane potential (AID 720635). Note: potency is the fitted concentration of half-maximal effect. Put shortly: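 Mitochondrial membrane potential tracked with Mito-MPS dye, red aggregates (ex 540/em 590 nm) against green monomers (ex 490/em 535 nm). Compound treatment 1 hr at 37C, dye 30 min in HepG2.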
A short description of assay [5]: qHTS assay to test for compound auto fluorescence at 535 nm (green) in HepG2 cells (AID 720675).
A short description of assay [6]: qHTS assay to test for compound auto fluorescence at 460 nm (blue) in HEK293 cells (AID 720678). The procedure, abridged: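 Auto fluorescence in the blue band was quantified as triamterene equivalency. HEK293 cells were seeded at 2,000/well, dosed after a 4-5 hr attachment, and kept overnight at 37C before the 405/460 nm reading.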
Assay [7] is described as follows: qHTS assay to test for compound auto fluorescence at 590 nm (red) in HEK293 cells (AID 720679). Put shortly: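 Autofluorescence equivalency to Rose Bengal sodium, 540/590nm, in HEK293 cells exposed overnight to 23 nL compound per well.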
The nature of assay [8]: qHTS assay to test for compound auto fluorescence at 535 nm (green) in HEK293 cells (AID 720680).
Assay [9] can be described thus: qHTS assay to test for compound auto fluorescence at 535 nm (green) in HEK293 cell free culture (AID 720682). The procedure, abridged: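 DMEM + 10% FBS, cell-free; cpd or DMSO pinned in; Ex485/Em535 read; output as fluorescein-equivalent signal.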
Assay [10] is described as follows: qHTS assay to test for compound auto fluorescence at 590 nm (red) in HEK293 cell free culture (AID 720683). The procedure, abridged:
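Red-channel autofluorescence of compounds in culture medium (DMEM, 10% FBS), no cells, measured at 540/590 nm. Rose Bengal sodium is the reference fluorophore for equivalence.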

The nature of assay [11]: qHTS assay to test for compound auto fluorescence at 460 nm (blue) in HepG2 cell free culture (AID 720685). The procedure, abridged: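 Cell-free plates of MEM plus 10% FBS received 23 nL compound or DMSO vehicle; blue-channel (405/460 nm) intensity scored against triamterene as reference fluorophore.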
Assay [12] in a line: qHTS assay to test for compound auto fluorescence at 535 nm (green) in HepG2 cell free culture (AID 720686).
Assay [13] is described as follows: qHTS assay to test for compound auto fluorescence at 460 nm (blue) in HepG2 cells (AID 720687). The procedure, abridged: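 Blue-channel autofluorescence (Ex/Em 405/460 nm, triamterene-equivalent) was measured after 1 hr compound exposure at 37 C, 5% CO2. Cells were HepG2, plated overnight at 37 C in MEM plus 10% FBS.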
Assay [14] in a line: qHTS assay for small molecule disruptors of the mitochondrial membrane potential - cell viability (AID 720634; calls by dose curve; note: nearly all actives have a fitted effect of over 20% in size; note: potency is the fitted concentration of half-maximal effect). The procedure, abridged:
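Viability of HepG2 cells is scored from ATP content by luminescence; cells are exposed to compound for 1 hr at 37 C and 5% CO2, then dosed with m-MPI dye before the CellTiter-Glo reagent.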

The nature of assay [15]: qHTS assay to test for compound auto fluorescence at 590 nm (red) in HepG2 cells (AID 720674). Put shortly:
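Red autofluorescence (Ex/Em 540/590 nm, Rose Bengal sodium equivalents) was measured in HepG2 cells, 2,000 per well in MEM plus 10% FBS, plated overnight at 37 C. Readings were taken 1 hr after adding 23 nL compound or DMSO, at 37 C and 5% CO2.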

A short description of assay [16]: qHTS assay to test for compound auto fluorescence at 460 nm (blue) in HEK293 cell free culture (AID 720681). Put shortly:
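Blue fluorescence (Ex 405/Em 460 nm, triamterene-equivalent) was read immediately after pin transfer of compound or DMSO into medium (DMEM, 10% FBS) without cells.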

Assay [17] can be described thus: qHTS assay to test for compound auto fluorescence at 590 nm (red) in HepG2 cell free culture (AID 720684). Put shortly:
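Cell-free; medium MEM + 10% FBS; compound or DMSO added by pintool; read Ex 540/Em 590 nm; Rose Bengal sodium as red reference fluorophore.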

The target in assay [18] is Glucocorticoid receptor (Homo sapiens) (UniProt P04150). Put plainly: qHTS assay to identify small molecule agonists of the glucocorticoid receptor (GR) signaling pathway (AID 720691; active = well fitted activation curve with a large enough effect in the signal ratio in the repeat runs, not every such curve was filed as active; the % refers to the signal ratio). Put shortly:
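Compounds in DMSO, alongside positive controls, were added to GR-bla HeLa reporter cells and incubated 18 h at 37 C; GRE-driven beta-lactamase was detected by fluorescence after 2 h with FRET substrate at room temperature.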

Assay [19] shares this target. Put plainly: qHTS assay to identify small molecule antagonists of the glucocorticoid receptor (GR) signaling pathway (AID 720692; active = well fitted inhibition curve with a large enough effect in the signal ratio in the repeat runs, not every such curve was filed as active; the % refers to the signal ratio). The procedure, abridged: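 In a 1536-well cell format, compounds were added 4 h after seeding GR-bla HeLa cells, together with dexamethasone at 5 nM final; reporter activity was measured by FRET-substrate fluorescence following 18 h at 37 C.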

Molecules are shown by their SMILES. Several values for one entry are separate records, joined by “and”; a condition that tells them apart may be missing. Identical values can stand only once. Records with an inconclusive call do not appear. The source holds several records for some structures; these can differ, active in one and inactive in another. Activity calls are given as the source filed them. Unless noted, calls come from the whole dose curve; as a rule, active = well fitted curve in the direction sought with a large enough effect in the repeat runs; inconclusive = weak or mixed curves; inactive = no such curve, though single readings can be large; an effect the other way counts as inactive or inconclusive.
% is set by controls: 0 for no effect and ±100 for the full control effect.

Sequence of Glucocorticoid receptor (Homo sapiens) (P04150 whole entry, looked up): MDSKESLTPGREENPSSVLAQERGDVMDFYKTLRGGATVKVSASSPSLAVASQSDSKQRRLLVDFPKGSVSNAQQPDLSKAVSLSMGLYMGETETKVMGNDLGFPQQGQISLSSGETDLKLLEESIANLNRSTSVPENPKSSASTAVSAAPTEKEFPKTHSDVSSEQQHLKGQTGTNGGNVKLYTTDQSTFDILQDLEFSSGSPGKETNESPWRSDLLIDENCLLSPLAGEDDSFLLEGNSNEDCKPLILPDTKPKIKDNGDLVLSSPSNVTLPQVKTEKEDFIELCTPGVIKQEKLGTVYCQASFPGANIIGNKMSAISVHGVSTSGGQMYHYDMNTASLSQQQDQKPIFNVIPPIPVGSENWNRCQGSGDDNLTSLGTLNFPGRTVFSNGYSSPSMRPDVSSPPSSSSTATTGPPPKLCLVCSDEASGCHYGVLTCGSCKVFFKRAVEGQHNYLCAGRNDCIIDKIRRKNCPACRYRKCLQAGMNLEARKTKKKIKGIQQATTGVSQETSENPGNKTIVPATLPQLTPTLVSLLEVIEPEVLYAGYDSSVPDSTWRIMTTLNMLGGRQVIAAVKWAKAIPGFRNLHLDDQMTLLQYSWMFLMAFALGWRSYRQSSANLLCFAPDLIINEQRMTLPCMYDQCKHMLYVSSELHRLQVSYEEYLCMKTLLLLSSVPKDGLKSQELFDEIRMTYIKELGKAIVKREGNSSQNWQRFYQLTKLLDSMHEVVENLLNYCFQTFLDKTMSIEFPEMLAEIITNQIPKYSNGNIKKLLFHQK

Consider `Oc1cc(Cl)c(Cl)cc1Cl`, for which the Potency entry in assay [1], in assay [2] and in [3] was “inactive” in each case. In addition, in assay [4], the Potency is 5.96 µM (active) [middle of 4 runs]. Moreover, the call in assay [5], in [6], in assay [7], in [8], in assay [9] and in assay [10] was inactive. Besides, the compound was called inactive in assay [11], in [12] and in assay [13].

As for `C=C(C)[C@H]1Cc2c(ccc3c2O[C@@H]2COc4cc(OC)c(OC)cc4[C@@H]2C3=O)O1`, the Potency result in [1] was “inactive”. The Potency was 139 nM (active) and 486 nM (active) in [3]; 11.9 µM (active) and 31 µM (active) and 12.2 µM (active) in [14]; 15 µM (active) and 31 µM (active) and 4.86 µM (active) in assay [4]. The outcome in [15], in assay [5], in assay [6], in assay [7], in assay [8] and in assay [16] was inactive. Besides, the result in [9], in assay [10], in assay [17], in assay [11], in assay [12] and in assay [13] was inactive.

Regarding `Cc1ccc2c(c1N)C(=O)c1ccccc1C2=O`, the Potency in assay [1] was 13.5 µM (active) and 9.69 µM (active); in [3] it was 12.2 µM (active); in [4] it was 480 nM (active) and 386 nM (active). Besides, the Potency entry in [2] was “inactive”. Moreover, the call in [15], in assay [5], in assay [6], in assay [7], in assay [9] and in assay [10] was inactive. In addition, the result in [17], in [11], in assay [12] and in assay [13] was inactive.

On to `C=CCc1ccc2c(c1)OCO2`, for which the Potency result in assay [2], in assay [3] and in [14] was “inactive” each time. Further, the outcome in assay [6], in assay [7], in assay [9], in assay [10], in assay [17] and in assay [11] was inactive. Further, the call in assay [12] and in assay [13] was inactive.

`C1=Cc2cccc3cccc1c23`: the Potency result in assay [1], in [2], in [3], in assay [14], in [18] and in [19] was “inactive” in each case. The compound was classed as inactive in assay [15], in [5], in assay [6], in assay [7], in assay [16] and in [9]. Moreover, the outcome in assay [10], in assay [17], in assay [11], in assay [12] and in [13] was inactive.

In the case of `Cc1c(COC(=O)[C@@H]2[C@H](/C=C(\Cl)C(F)(F)F)C2(C)C)cccc1-c1ccccc1`, the Potency result in [1], in [3] and in assay [14] was “inactive” in each case. In addition, the Potency in assay [4] was 26.7 µM (active) and 34.3 µM (active). Also, the compound was classed as inactive in assay [15], in assay [6], in assay [7], in assay [8], in assay [16] and in assay [9]. Further, the compound was called inactive in assay [10], in assay [17], in assay [11], in assay [12] and in assay [13].

Take `Cc1ccc(N)c(N)c1`: the Potency in [1] is 68.8 µM (active) and 68.6 µM (active). Further, the Potency result in assay [2], in assay [3], in assay [14] and in [19] was “inactive” in each case. The compound was classed as inactive in assay [6], in [7], in [8], in assay [16], in assay [9] and in [10]. The call in assay [17], in assay [11], in assay [12] and in [13] was inactive.

On to `Cc1cc(C)cc(C)c1`, for which the Potency entry in assay [1], in assay [3], in assay [14] and in [4] was “inactive” each time. In addition, the outcome in assay [15], in assay [5], in [6], in assay [7], in assay [16] and in [9] was inactive. Also, the call in [10], in assay [17], in assay [11], in assay [12] and in assay [13] was inactive.

In the case of `CC(C)(C)c1ccccc1O`, the Potency entry in assay [1], in assay [2], in assay [3], in [18] and in [19] was “inactive” throughout. The compound was called inactive in assay [5], in assay [6], in assay [7], in assay [8], in [16] and in [9]. The result in [10], in assay [17], in assay [11], in assay [12] and in [13] was inactive.

Consider `c1ccc(-c2cccc(-c3ccccc3)c2)cc1`, for which the Potency entry in [2] is “inactive”. For the same compound, the call in assay [15], in [5], in [6], in [7], in assay [8] and in assay [9] was inactive. For the same compound, the call in [10], in assay [11], in assay [12] and in assay [13] was inactive.

Regarding `CCOC(=S)S`, the Potency result in [2], in [3], in [14] and in [4] was “inactive” each time. Moreover, the result in assay [6], in assay [7], in [9], in assay [10], in assay [11] and in [12] was inactive. Besides, in assay [13], the call was inactive.

For the compound `COP(=S)(OC)Oc1ccc([N+](=O)[O-])cc1`, in [2], the Potency entry is “inactive”. For the same compound, the Potency result was “inactive and 54.5 µM (active)” in [14]; 34.4 µM (active) in assay [4]. Further, the result in [15], in [5], in assay [6], in [7], in [8] and in assay [9] was inactive. Also, the outcome in [10], in [17], in assay [11], in [12] and in assay [13] was inactive.

Regarding `c1cc(OCC2CO2)ccc1Cc1ccc(OCC2CO2)cc1` (configuration not stated), the Potency result in assay [1], in assay [3] and in assay [14] was “inactive” each time. Besides, in assay [2], the Potency was 54.7 µM (active). Further, the call in assay [5], in assay [6], in [7], in assay [8], in assay [9] and in [10] was inactive. Also, the call in assay [17], in assay [11], in assay [12] and in assay [13] was inactive.
